Source: PubChem (National Center for Advancing Translational Sciences (NCATS))
FMDV antiviral = antivirals against foot and mouth disease virus | FMDV antiviral cell-based qHTS | Potency, µM (titrated, usually from 57.9 µM), actives largely listed as inhibitors | 1.2% of 410,000 active; calls by dose curve; tested in HEK293T cells; note: read-out not given here; nearly all actives have a fitted effect of over 45% in size
Lassa entry inh = Lassa virus entry inhibition; AID 540256; 1.2% of 300,000 active; Potency, µM (titrated, usually from 37.9 µM), usual class: inhibitors; Lassa virus pseudotype entry inhibition, cell reporter; calls by dose curve; tested in HEK293 cells; note: nearly all actives have a fitted effect of over 50% in size
MARV entry inh = inhibitors of Marburg virus binding or cell entry; Marburg virus pseudotyped entry inhibition, cell reporter; 1.8% of 300,000 active; Potency, µM (doses to about 37.8 µM), usual class: inhibitors; calls by dose curve; tested in HEK293 cells
FBPA Giardia inh = blocks Giardia fructose-bisphosphate aldolase activity. A8B2U2. purified Giardia FBPA. Potency, µM (highest dose often 59.6 µM), actives largely listed as inhibitors. 0.71% of 290,000 active. AID 2451; note: nearly all actives have a fitted effect of over 55% in size
Target sequence (A8B2U2 whole entry, looked up): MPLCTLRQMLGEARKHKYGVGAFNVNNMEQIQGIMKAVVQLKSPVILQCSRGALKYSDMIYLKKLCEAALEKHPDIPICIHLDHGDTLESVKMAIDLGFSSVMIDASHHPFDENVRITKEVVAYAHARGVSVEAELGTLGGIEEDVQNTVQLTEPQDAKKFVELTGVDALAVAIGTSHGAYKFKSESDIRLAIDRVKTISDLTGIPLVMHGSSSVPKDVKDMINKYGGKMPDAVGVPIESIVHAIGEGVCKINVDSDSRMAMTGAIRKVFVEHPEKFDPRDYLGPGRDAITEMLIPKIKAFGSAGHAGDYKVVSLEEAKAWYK
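40 nM FBPA preincubated 10 min at RT with compound (up to 57.5 uM final), then substrate plus GAPDH/TPI/NAD/arsenate coupling and diaphorase/resazurin added. Fluorescence read after 20 min at RT, 525/598 nm.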
HCMV antiviral = human cytomegalovirus inhibition; HFF cells, HCMV-luciferase reporter, 72 h; hits give low values; activity change, negative = inhibition, % at 57.5 µM; 4.5% of 410,000 active; AID 1259415; in the data active = activity change below about -60%; inconclusive = no clear call, values can overlap the other calls; inactive = above about -39%
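Human foreskin fibroblasts infected with luciferase-reporter HCMV at MOI 1 PFU/cell, compounds at two doses. Luciferase measured 72 h post infection; normalized to buffer-only basal and Salinomycin (10uM) controls.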
HCV inh = blocks hepatitis C virus. Huh7.5.1 HCVcc-Cre infection, luciferase reporter, 44 h. 3.4% of 340,000 active. Potency, µM (series often up to 41.8 µM), most hits filed as inhibitors. AID 651820
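Cells seeded at 1,000/well and cultured 4 h, then compounds added followed by HCVcc-Cre virus (~0.5 moi). After 44 h further culture, luciferase substrate was added, plates held 15 min at room temperature, and luminescence read for 15 sec.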
Hits are given with their value; - = inactive; ? = inconclusive; . = no result shown; ! = not confirmed by another sample; [ ] = another dose, or the depositor's remark. Hits are enriched below; roughly 8.3% of the tested compounds scored in any of these assays. Unless noted, calls come from the whole dose curve; as a rule, active = well fitted curve in the direction sought with a large enough effect; inconclusive = small, poorly fitted or top-dose-only effect, or another doubt; inactive = no such curve, though single readings can be large; an effect the other way counts as inactive or inconclusive.

SMILES | FMDV antiviral | Lassa entry inh | MARV entry inh | FBPA Giardia inh | HCMV antiviral | HCV inh
O=C(c1ccco1)N1CCN(c2nc(C(F)(F)F)nc3c2nnn3Cc2ccccc2)CC1 | 14µM | ? | ? | - | -76 | 4µM
CCCOc1cccc(-c2cc(C(=O)N/N=C/c3ccccn3)c3ccccc3n2)c1 | - | ? | ? | . | -113.1 | ?
CCCC(=O)Nc1ccc2oc(-c3ccncc3)nc2c1 | - | - | - | - | - | -
CN(C)CCN(C(=O)c1ccc(S(=O)(=O)N(C)c2ccccc2)cc1)c1nc2cc3c(cc2s1)OCCO3 | - | - | - | - | - | -
Cc1cccc(OCC(=O)Nc2ccc(N3CCN(C(=O)c4ccccc4)CC3)cc2)c1 | 28µM | - | ? | - | - | ?
Cc1ccc(OCc2ccc(-c3ccccc3)cc2)c([N+](=O)[O-])n1 | - | - | - | - | -82.9 | ?
Cc1cc(C(=O)CSc2cccc[n+]2[O-])c(C)n1-c1ccc(OC(F)F)cc1 | - | . | . | - | -73 | ?
Cc1cc([N+](=O)[O-])ccc1NC(=O)Nc1ccccc1F | - | - | - | - | -61 | ?
Cc1cnc(SCc2ccccn2)nc1C1CCCN(C(=O)c2ccc3c(c2)OCCO3)C1 (stereo not drawn) | - | . | . | . | . | .
COc1cc2[nH]c(=O)n(CCCCCC(=O)N3CCN(c4cccc(C(F)(F)F)c4)CC3)c(=O)c2cc1OC | 22µM | ? | ? | . | -70 | .
Cc1ccc(C)c(N2CCN(C(=O)C3CCN(S(=O)(=O)c4c(C)noc4C)CC3)CC2)c1 | ? | . | - | - | -68 | ?
O=C(NCC(=O)N1CCCCC1)c1sc2ccccc2c1Cl | - | . | . | . | - | -
COc1ccc(C2CC(c3ccc(Br)cc3)=NN2C(=O)CN2CCCC2)cc1 (stereo not drawn) | - | ? | ? | - | - | 10µM
CCOc1ccc(NC(=O)c2ccc(F)c(S(=O)(=O)N(CC)Cc3ccccc3)c2)cc1 | ? | ? | . | . | -97 | .
O=S(=O)(c1ccc(-c2csc(=Nc3ccc(F)cc3)n2CCCCCCO)cc1)N1CCCC1 | 25µM | ? | ? | . | -101 | .
Cn1c(=O)c2c(nc(Oc3ccccc3Cl)n2C)n(C)c1=O | ? | - | - | - | -79 | -
COc1ccccc1CN1CCC2(CCNCC2)CC1 | - | . | . | - | . | .
CCCOc1ccc(/C=N/Nc2cc(N3CCOCC3)ncn2)c(O)c1 | - | . | . | ? | -101.2 | ?
COc1ccccc1CNC(=O)Cn1ccsc1=N | ? | - | - | - | - | -
CCOCCCNC(=S)N1CCCN(c2nc3c(C)c(C)ccc3cc2C#N)CC1 | - | - | ? | - | - | 10µM
CN(C)CCOc1ccc2c(c1)C(=O)C(=Cc1ncc([N+](=O)[O-])n1C)C2 | - | . | . | . | -98 | .
CC(=O)N(C)c1ccc(NC(=S)Nc2cccc3ccccc23)cc1 | - | - | ? | ? | -71 | -
COc1ccc(N2CCN(C(=O)CCC(=O)N3CCOc4ccc(C)cc43)CC2)cc1 | - | . | . | - | ? | -
COc1ccc2c(c1)-c1nc(-n3ncc(C(=O)N(C)CCO)c3C3CC3)ncc1CC2 | - | . | . | . | . | .
COc1cc(-c2cc(=O)c3c(O)cc(O)cc3o2)cc(OC)c1OC | . | . | . | . | - | .
SMILES | FMDV antiviral | Lassa entry inh | MARV entry inh | FBPA Giardia inh | HCMV antiviral | HCV inh
CCCCC(=O)Nc1nc(C)c(-c2csc(Nc3cc(OC)ccc3OC)n2)s1 | - | . | . | - | - | 10µM
Cc1ccc(NCC(=O)N=Nc2c(O)[nH]c3ccc([N+](=O)[O-])cc23)cc1 | - | - | - | - | - | -
Cc1cc(C)nc(/N=C(\N)Nc2ccc(OCc3ccccc3)cc2)n1 | 28µM | ? | ? | - | -75 | 10µM
Cc1ccc2c(C)nc(/N=C(\N)NC(=O)N3c4ccccc4Sc4ccccc43)nc2c1 | - | - | ? | - | ? | ?
Cc1ccc(C)n1C1C(=O)N(Cc2ccc(C(C)C)cc2)c2ccc(OC(F)(F)F)cc21 (stereo not drawn) | . | . | . | . | - | .
N#CCc1ccc(NS(=O)(=O)c2ccc(C3CCCCC3)cc2)cc1 | - | - | ? | - | -64 | ?
CC12CC(c3ccccc3O1)N(C(=O)c1ccco1)C(=S)N2c1ccccc1 (stereo not drawn) | - | ? | 16µM | - | - | -
COCCNc1nc2c(c(=O)n(C)c(=O)n2C)n1Cc1cccc(C)c1 | - | - | ? | - | - | 10µM
c1ccc(CCNc2ccnc3cc4ccccc4cc23)cc1 | 14µM | . | ? | ? | -101 | 6.3µM
O=C(CSc1cccc2cccnc12)N/N=C/c1ccc(O)cc1 | - | . | . | - | - | -
Cc1sc2nc(CN(C(=O)c3cccs3)C3CCCC3)[nH]c(=O)c2c1C | ? | - | ? | - | - | ?
Cc1ccc(NC2=C(C(=O)c3ccccc3)N(C)S(=O)(=O)c3ccccc32)cc1 | - | - | ? | - | ? | 11µM
Cc1nc2ncccn2c1-c1csc(Nc2ccc(S(N)(=O)=O)cc2)n1 | - | . | . | - | - | -
CCCC/C=C/C(NC(=O)C(C)(C)C)c1ccccc1 (stereo not drawn) | . | . | . | - | . | .
CC1CCN(C(C)C(=O)Nc2cc(S(=O)(=O)N3CCCCC3)ccc2Cl)CC1 (stereo not drawn) | - | - | - | . | ? | 15.8µM
CC(CNC(=O)CCCn1c(=O)c2cccn2c2cccnc21)c1ccccc1 (stereo not drawn) | - | - | . | . | -69.2! | .
CC(C)N(Cc1nc(-c2ccc(Cl)cc2)no1)C(=O)c1cccs1 | - | - | ? | - | -60.3 | ?
COc1cc2c(cc1OC)-c1c(OC)c(OC)c(OC)c3ccnc(c13)C2=O | ? | ? | 18µM | ? | . | -
COc1cccc(CNc2ncnc3onc(-c4ccc(F)cc4)c23)c1 | - | - | . | . | - | .
O=C(CCCN1C(=O)/C(=C\c2cccs2)SC1=S)Nc1ccccc1O | - | . | . | . | -93 | .
COc1ccc(N2CC(O)(c3ccc(F)cc3)[N+]3=C2CCCC3)cc1 (stereo not drawn) | - | - | - | - | -81 | -
CC(=O)NC(c1cccc([N+](=O)[O-])c1)c1ccc2cccnc2c1O (stereo not drawn) | - | ? | ? | - | -102 | 1.8µM
COc1ccc2[nH]cc(CCNc3nc(-c4ccc(N(C)C)cc4)nc4ccccc34)c2c1 | - | . | . | - | . | .
C[C@@H]1CN([C@H](C)CO)C(=O)c2cc(NC(=O)Cc3ccccc3)ccc2O[C@H]1CN(C)Cc1ccc(Oc2ccccc2)cc1 | - | . | . | . | - | 11µM
Clc1cccc(Cl)c1Cn1cnc2c(N3CCCCCC3)ncnc21 | . | 7.3µM | 4.6µM | - | -81 | ?
COC(=O)Nc1ccc(S(=O)(=O)Nc2ccc(C)cc2)cc1 | . | . | - | - | . | .
Cc1c(C(=O)NCc2ccco2)cnn1-c1ncc2c(n1)-c1ccccc1CC2 | - | . | . | . | . | .
